Assay outcomes from PubChem.
Compounds with a hit are over-represented: about 19% of the library has one in this group of screens.
IL1B secr inh = inflammasome signaling inhibition, IL-1 beta readout | THP-1 LPS/ATP IL-1B secretion, AlphaLISA, 16 h; stronger effect = lower value | activity change, % at 57.5 µM | actives 4.7% (n = 360,000); in the data active means activity change below about -50%; inconclusive means mostly about -30% to -49%
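Secreted IL-1B measured by AlphaLISA bead assay after 16 h compound exposure of THP-1 cells; compounds (final up to 57.5 uM) added 1 h before LPS (250 ng/mL) and ATP (1.25 mM) stimulation; lower signal means less secretion.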
DT40 TDP1 no CPT = qHTS for Inhibitors of human tyrosyl-DNA phosphodiesterase 1 (TDP1): qHTS in cells in absence of CPT; DT40 Tdp1-/- hTDP1 cells, no CPT, ATP luminescence, 48 h; Potency, µM (doses to about 46.2 µM), most hits filed as inhibitors; actives 15% (n = 420,000); AID 686978, 2013; further: nearly all actives have a fitted effect of over 55% in size
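DT40 Tdp1-/-;hTDP1 cells, no CPT (DMSO vehicle only), 400 cells/well; compounds pin-transferred; ≥48 hr, 37 °C; CellTiter-Glo 30 min RT dark, luminescence read.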
HT1080-NT tox = kills 2HG-producing HT-1080-NT fibrosarcoma cells | HT-1080-NT fibrosarcoma viability, CellTiter-Glo ATP luminescence, 48 h | Potency, µM (top dose mostly 46.1 µM), actives largely listed as cytotoxic | actives 1.6% (n = 360,000);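 further: NT is the 2HG producing partner of a matched IDH1 knockdown line; nearly all actives have a fitted effect of over 55% in size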
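HT-1080-NT; 750 cells/well; 5% FBS RPMI; 48 h compound, 37 degrees C; CellTiter-Glo luminescence; curve fitting and curve-class assignment.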
HT1080 IDH1KD tx = HT-1080 IDH1 knockdown cell toxicity (counter line) | HT-1080 IDH1 knockdown viability, ATP luminescence, 48 h | Potency, µM (series often up to 46.1 µM), actives largely listed as cytotoxic | actives 2% (n = 360,000) | AID 686971
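% activity derives from luminescence (CellTiter-Glo), normalised to DMSO and no-cell wells. HT-1080-IDH1KD cells, 750/well, had 48 h compound exposure at 37 °C.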
TDP1 cell CPT = DT40-hTDP1 cell growth loss with CPT; AID 686979; actives 12% (n = 420,000); chicken DT40 Tdp1-/-;hTDP1 cells + 20 nM CPT, ATP luminescence, 48 h; Potency, µM (highest dose often 46.2 µM), most hits filed as inhibitors; further: nearly all actives have a fitted effect of over 55% in size
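Chicken DT40 Tdp1-/- cells stably complemented with human TDP1 were seeded at 400 cells/well in medium containing 20 nM camptothecin, exposed to pin-transferred compounds, and grown at 37 °C for at least 48 hr. Viability was read as ATP luminescence.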
Of the large screens only hits and unclear results are named; the others gave an inactive call; ! = a repeat was not active. Unless noted, the call rests on the fitted dose curve; in most records, active means well fitted curve in the direction sought with a large enough effect; inconclusive means small, poorly fitted or top-dose-only effect, or another doubt; inactive means no such curve, though single readings can be large; an effect the other way counts as inactive or inconclusive.

CCN1C(=O)[C@H]2[C@@H](c3ccc(-c4cc(C(C)=O)cs4)cc3)N3CCC[C@@]3(C(=O)OC)[C@H]2C1=O	DT40 TDP1 no CPT 23µM, TDP1 cell CPT inconclusive
CCOC(=O)C1(Cc2ccccc2C)CCCN(S(=O)(=O)c2cccnc2)C1 (stereo not given)	DT40 TDP1 no CPT 16µM, TDP1 cell CPT inconclusive
O=C(Nc1ccncc1)c1cccc(S(=O)(=O)N2CCOCC2)c1	DT40 TDP1 no CPT inconclusive
CC(=O)c1ccc(S(=O)(=O)N(C)CCCC(=O)NCc2ccc3c(c2)OCO3)cc1	DT40 TDP1 no CPT inconclusive
Cc1c(C#N)c(N=CN(C)C)c(C(=O)c2ccc(Br)cc2)n1-c1ccc(Cl)cc1	DT40 TDP1 no CPT inconclusive, HT1080-NT tox inconclusive, HT1080 IDH1KD tx inconclusive, TDP1 cell CPT 11µM
COc1ccccc1-c1cc(C(F)(F)F)nc(S(=O)(=O)CCCC(=O)Nc2ccccc2F)n1	DT40 TDP1 no CPT 2.6µM, TDP1 cell CPT 2.6µM (no result: IL1B secr inh, HT1080-NT tox, HT1080 IDH1KD tx)
CC(=O)c1ccc(NS(=O)(=O)c2c(C)nc3scc(C)n3c2=O)cc1	none (no result: IL1B secr inh, HT1080-NT tox, HT1080 IDH1KD tx)
CN(C)CCN1C(=O)C(=O)/C(=C(/O)c2ccc(S(=O)(=O)N3CCOCC3)cc2)C1c1ccc(F)cc1 (stereo not given)	none
CCc1ccc(NC(=O)CSc2nc3ccccc3nc2N2CCCC2)cc1	DT40 TDP1 no CPT 4.61µM, TDP1 cell CPT 10.3µM
Cc1ccc(C(C(=O)NCc2ccccc2)N(Cc2ccco2)C(=O)c2snc(C(N)=O)c2N)o1 (stereo not given)	DT40 TDP1 no CPT 15µM, TDP1 cell CPT inconclusive
CCN(CC)CCNC(=O)c1c(O)c2cccc3c2n(c1=O)CCC3	DT40 TDP1 no CPT inconclusive, HT1080 IDH1KD tx inconclusive, TDP1 cell CPT inconclusive
Cc1c(C(=O)N2CCCCC2C)sc2ncnc(N3CCc4ccccc4C3)c12 (stereo not given)	IL1B secr inh -97, DT40 TDP1 no CPT 13µM, TDP1 cell CPT inconclusive
CN1Cc2cc(C(=O)c3ccccc3O)cnc2NC1=O	DT40 TDP1 no CPT inconclusive, TDP1 cell CPT inconclusive
CCOc1ccc(C(C)=O)cc1CSc1nc(C)cc(C)n1	TDP1 cell CPT inconclusive
CCN(CC)C1=C(Cl)C(=O)C(Cl)C12OCCO2 (stereo not given)	none (no result: IL1B secr inh)
CC1CN(C(=O)CSc2nnc(-c3cccs3)n2N)CC(C)O1 (stereo not given)	none
c1cc(CSc2nnc(-c3ccc4c(c3)OCO4)o2)ccn1	DT40 TDP1 no CPT inconclusive
COc1ccc(CN(C)C(=O)CCl)cc1	IL1B secr inh -98.2, DT40 TDP1 no CPT 2.59µM, HT1080-NT tox inconclusive, HT1080 IDH1KD tx inconclusive, TDP1 cell CPT 2.31µM
O=C(c1ccc(-n2c(SCc3cc(F)ccc3F)nc3ccccc3c2=O)cc1)N1CCOCC1	DT40 TDP1 no CPT 26µM, TDP1 cell CPT 12µM
O=C(c1c[nH]c(C(=O)C(Cl)(Cl)Cl)c1)c1c(F)cccc1F	IL1B secr inh -99, DT40 TDP1 no CPT 21µM, HT1080-NT tox inconclusive, TDP1 cell CPT inconclusive
CC(=O)NC(c1cccc(F)c1)c1nc(/C=C/c2ccccc2)cs1 (stereo not given)	TDP1 cell CPT inconclusive
COc1ccccc1NC(=O)COc1ccc(C(=O)NC2CCCc3ccccc32)cc1OC (stereo not given)	DT40 TDP1 no CPT 7.3µM, TDP1 cell CPT inconclusive
Clc1cccc(-c2nnc(-c3ccccc3)o2)c1	DT40 TDP1 no CPT 23.1µM, TDP1 cell CPT 16.4µM
Cc1ccc(S(=O)(=O)N(C)c2ccc(C(=O)Nc3cccnc3)cc2)cc1	TDP1 cell CPT inconclusive
O=C(O)C1CC(=O)N(c2ccc3c(c2)OCCO3)C1 (stereo not given)	DT40 TDP1 no CPT 13µM, TDP1 cell CPT 13µM
CCCCCCc1cc2cc(C(=O)Nc3ccccc3)c(=O)oc2cc1O	DT40 TDP1 no CPT 3.7µM, HT1080-NT tox inconclusive, HT1080 IDH1KD tx inconclusive, TDP1 cell CPT 3.3µM
CC(=O)c1ccc(N2CCN(C(=O)c3nn(Cc4ccccc4)c(=O)c4ccccc34)CC2)cc1	DT40 TDP1 no CPT 18µM, TDP1 cell CPT inconclusive
COc1ccc(NS(=O)(=O)c2ccc(N3CCOCC3)c(NC(=O)c3ccc(OC)cc3)c2)cc1	DT40 TDP1 no CPT 16µM, TDP1 cell CPT 16µM
N#CCC(=O)Nc1ccc(C(=O)NCC(c2ccco2)N2CCCCC2)cc1 (stereo not given)	none
CCCCCCNC(=O)c1c(O)c2cccc3c2n(c1=O)CCC3	DT40 TDP1 no CPT 29µM, TDP1 cell CPT inconclusive
COc1cc(Cl)c(C)cc1NC(=O)CC1CCCC1	none
Cc1ccc(-c2nnn(CC(=O)N(CCCO)C(C(=O)NC3CCCC3)c3ccc(F)cc3)n2)o1 (stereo not given)	DT40 TDP1 no CPT inconclusive
Cc1cccc2sc(N(CCCN(C)C)C(=O)CCc3ccccc3)nc12	DT40 TDP1 no CPT inconclusive, TDP1 cell CPT 25.9µM
CCCn1nc(CC(=O)OCC)c2ccccc2c1=O	none
O=C(Cc1cccc2ccccc12)NCCc1ccccc1	none
CCOc1ccc(-c2cccc(NS(=O)(=O)c3ccc(C)s3)c2)nn1	DT40 TDP1 no CPT inconclusive, TDP1 cell CPT 23µM (no result: IL1B secr inh, HT1080-NT tox, HT1080 IDH1KD tx)
CCc1cc2c(SCC(=O)NC3CCCC3)ncnc2s1	DT40 TDP1 no CPT inconclusive, TDP1 cell CPT inconclusive
COc1ccc(NS(=O)(=O)c2ccc(Cl)c(N)c2)cc1Br	DT40 TDP1 no CPT inconclusive
CCN=C1NN=C(c2cc(C)n(Cc3ccco3)c2C)CS1	DT40 TDP1 no CPT 18µM, TDP1 cell CPT 16µM
COC(=O)C[C@@H]1CC[C@H](NC(=O)Nc2ccc(F)cc2)[C@@H](CO)O1	none
O=C1c2cccc3cccc(c23)C(=O)N1CCN1CCN(C(=S)Nc2ccc(Cl)cc2)CC1	DT40 TDP1 no CPT inconclusive, TDP1 cell CPT inconclusive
CCC(=O)NC(=S)Nc1ccc(-c2nc3ccc(C)cc3s2)cc1	DT40 TDP1 no CPT inconclusive, TDP1 cell CPT 20.6µM
CCOC(=O)c1ccc(S(=O)(=O)N2CCN(CC(O)COc3ccc(C#N)cc3)CC2)cc1 (stereo not given)	DT40 TDP1 no CPT 18.4µM, TDP1 cell CPT inconclusive
Cc1ccc(C)c(C2=NNC(=NCc3ccccc3)SC2)c1	DT40 TDP1 no CPT inconclusive, HT1080-NT tox inconclusive, TDP1 cell CPT inconclusive
Cc1nnc(-c2cnn(-c3ccccc3)c2N)n1Cc1ccncc1	none
Cc1nn(C(C)C(=O)NNC(=S)Nc2ccc(Cl)cc2)c(C)c1[N+](=O)[O-] (stereo not given)	none
Cc1nc2ccc(NC(=O)c3cc(S(=O)(=O)N(C)c4ccccc4)ccc3Cl)cc2s1	DT40 TDP1 no CPT 1.8µM, HT1080-NT tox inconclusive, TDP1 cell CPT 1.8µM
Cc1nc2sc(C(c3ccco3)N3CCN(C(c4ccccc4)c4ccccc4)CC3)c(O)n2n1 (stereo not given)	DT40 TDP1 no CPT 18µM, TDP1 cell CPT inconclusive
O=C(c1ccccc1)N1CCN(c2ccc(NCc3ccc4c(c3)OCO4)cc2)CC1	DT40 TDP1 no CPT 18µM, HT1080 IDH1KD tx inconclusive, TDP1 cell CPT 15µM
COc1ccc(-n2nc([N+](=O)[O-])c(=NCCc3cccc(C)c3)n2O)cc1	DT40 TDP1 no CPT inconclusive, TDP1 cell CPT inconclusive
N#Cc1sc(NCc2cccc(Cl)c2)nc1Cl	DT40 TDP1 no CPT inconclusive, HT1080-NT tox 23µM, HT1080 IDH1KD tx inconclusive
